TIM10 inh: growth inhibitors of isogenic TIM10 control yeast, primary screen, counter-screen for tim10-1 yeast inhibitor project, luminescence, uHTS. S. cerevisiae TIM10 strain growth, BacTiter-Glo luminescence, 24 h. inhibition, % at 10 µM. 330,000 compounds, 1.4% hits. AID 463195, 2010;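 active = inhibition of 40% or more at the single tested concentration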;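 also: wild-type TIM10 isogenic control strain grown at permissive 25 °C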
tim23-1 inh: growth inhibitors of tim23-1 mutant yeast, primary screen, luminescence, uHTS; S. cerevisiae tim23-1 growth, BacTiter-Glo luminescence, 24 h; inhibition, % at 20 µM; 330,000 compounds, 1.3% hits; AID 463212, 2010;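 active = growth inhibition of the mutant yeast at or above 50%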;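 also: temperature-sensitive mutant grown at 25 °C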
Beta2AR agonist: beta2AR agonists driving receptor internalization, primary screen, cell-based, FAP fluorogen, flow cytometry. Beta-2 adrenergic receptor (Homo sapiens), P07550. 340,000 compounds, 0.43% hits. response, % (concentration not given with the values). Am2.2-beta2AR cells;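 active = response above a set limit, near 3 SD of response in nonfluorescent compounds, cut at about 42% in these data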
Target sequence (P07550 whole entry, looked up): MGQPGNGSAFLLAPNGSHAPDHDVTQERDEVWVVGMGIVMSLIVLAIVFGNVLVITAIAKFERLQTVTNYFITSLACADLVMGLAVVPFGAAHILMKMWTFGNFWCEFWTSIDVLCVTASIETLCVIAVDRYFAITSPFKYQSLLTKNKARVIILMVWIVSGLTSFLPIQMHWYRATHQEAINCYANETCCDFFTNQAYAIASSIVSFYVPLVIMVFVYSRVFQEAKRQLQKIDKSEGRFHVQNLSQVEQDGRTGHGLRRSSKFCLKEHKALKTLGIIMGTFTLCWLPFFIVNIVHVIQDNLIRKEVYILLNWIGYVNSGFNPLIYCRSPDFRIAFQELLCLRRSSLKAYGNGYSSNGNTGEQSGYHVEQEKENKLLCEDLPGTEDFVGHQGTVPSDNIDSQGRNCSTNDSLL
PfHsp90 set2: growth inhibition of PfHsp90-expressing yeast, primary screen, antimalarial PfHsp90 inhibitor project, S. cerevisiae, BacTiter-Glo luminescence, single point, set 2; BacTiter-Glo ATP, 48 h; yeast lacking PDR1 and PDR3 efflux regulators; inhibition, % at 9.4 µM; 310,000 compounds, 0.32% hits;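 active = every replicate shows inhibition above about 80%, whatever the replicate mean, limit read from the data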
tim10-1 inh: growth inhibitors of tim10-1 mutant yeast, primary screen, luminescence, uHTS. S. cerevisiae tim10-1 ts strain growth, BacTiter-Glo, 24 h. inhibition, % at 20 µM. 330,000 compounds, 2.2% hits. AID 463190, 2010;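 active = inhibition of at least 40%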;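 also: mutant grown at 25 °C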
tim23-1 confirm: tim23-1 mutant yeast growth inhibitors, confirmation, luminescence, single concentration; shares compounds with tim23-1 inh; S. cerevisiae tim23-1 growth, BacTiter-Glo luminescence, 24 h; inhibition, % at 20 µM; 4,400 compounds, 83% hits;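 active = inhibition above about 39% in either of two replicate wells at 20 µM, limit read from the data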;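 also: temperature-sensitive tim23-1 mutant grown at 25 °C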
B2AR ag CP1: beta2AR agonists via receptor internalization, confirmation, cell-based, FAP fluorogen, flow cytometry, single point, cherry pick 1. shares compounds with Beta2AR agonist. Am2.2-beta2AR cells, FAP surface receptor; hits give low values. percent response (surface receptor), % at 10 µM. 1,100 compounds, 25% hits. AID 540358, 2011;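 active = surface receptor percent response at or below 58%, roughly 3 SD from nonfluorescent compounds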
FAP fluor counter: counter-screen for beta-2AR agonists: fluorescence in Am2.2 cells; AID 588765; 1,100 tested, under 10 active; calls only at 10 µM; FAP fluorogen flow cytometry, fluorescence counterscreen; hits give low values; shares compounds with Beta2AR agonist;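 active = percent response below a set limit in fluorescence channel 1 and below 50% in channel 8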
Of the large screens only hits and unclear results are named; the others gave an inactive call (follow-up assays come after a bar, where shown). In the library only some 3.8% were active in any assay of this set; here they are far more common.

O=c1[nH]c2ccccc2cc1CN(Cc1ccco1)S(=O)(=O)c1ccccc1	none | B2AR ag CP1 inactive | FAP fluor counter inactive
CC12CCC(O)CC1=CCC1C2CCC2(C)C3=NN=CC3CC12 (centres undefined)	none (no result: TIM10 inh, tim23-1 inh, tim10-1 inh)
Clc1cccc(-c2nnc(SCc3nc4ccccc4[nH]3)n2Cc2ccco2)c1	Beta2AR agonist 55 | B2AR ag CP1 56 | FAP fluor counter inactive
O=C(c1ccc(OC2CCN(C/C=C/c3ccc(F)cc3)CC2)cc1)N1CCCC1	none
COC(=O)c1ccc(CNC(=O)c2cc(COc3cncc(Cl)c3)on2)cc1	none | B2AR ag CP1 inactive | FAP fluor counter inactive
O=C(N[C@@H](Cc1ccccc1)C(=O)OCc1ccccc1)c1nc[nH]c1C(=O)NCc1ccccc1	Beta2AR agonist 63 | B2AR ag CP1 inactive | FAP fluor counter inactive
COc1ccc(C2C(C#N)=C(N)Oc3c2sc2nc(C)cc(C)c32)cc1 (centres undefined)	Beta2AR agonist 80.2 | B2AR ag CP1 43.4 | FAP fluor counter inactive
Nn1c(SCc2cn3ccccc3n2)nnc1-c1ccncc1	Beta2AR agonist 45.3 | B2AR ag CP1 inactive | FAP fluor counter inactive
CCOC(=O)COc1cccc2c(=O)n(CC(=O)NCCc3ccccc3)ccc12	Beta2AR agonist 43.7 | B2AR ag CP1 inactive | FAP fluor counter inactive
Cc1cc(C)n(C(C)CC(=O)Nc2ccc3c(c2)OCO3)n1 (centres undefined)	none
O=C(Nc1ccccc1)N1CCCCC1c1cccnc1 (centres undefined)	none
Cn1nccc1C(=O)N1CCOCC1	none
COc1ccc(-c2cc(C(=O)N3CCCCCC3)no2)cc1OC	none
CC12CCC(C(=O)NC3CCCC3)(CC1=O)C2(C)C (centres undefined)	none
CCOc1ccc(CCNC(=O)CCc2nnc3ccc(N4CCCCC4)nn23)cc1OCC	none
Cc1ccc(Cl)cc1NC(=O)c1cc2ccccc2cc1O	Beta2AR agonist 43.6 | B2AR ag CP1 inactive | FAP fluor counter inactive
Cc1ccc([C@H]2C(C(=O)O)=CC[C@@H](c3ccc4c(c3)OCO4)N2S(=O)(=O)c2ccc(C)cc2)cc1	none
O=C(COC(=O)COc1ccccc1)Nc1ncc([N+](=O)[O-])s1	none
CC(C)(C)CC(C)(C)c1ccc(O)c(Cc2ccc(Cl)cc2Cl)c1	none (no result: TIM10 inh, tim23-1 inh, tim10-1 inh)
Cc1cc(C(=O)COC(=O)CNS(=O)(=O)c2ccc3ccccc3c2)c(C)n1-c1ccccc1	Beta2AR agonist 46.9 | B2AR ag CP1 inactive | FAP fluor counter inactive
Cc1cc(C)cc(NC(=S)NC(=O)C2CC2)c1	tim23-1 inh 54 | tim23-1 confirm inactive
COc1ccc(-c2nc3scc(-c4ccc(OC)c(OC)c4)c3c(=O)o2)cc1	Beta2AR agonist 51 | B2AR ag CP1 inactive | FAP fluor counter inactive
CCOC(=O)C1CCN(S(=O)(=O)c2ccc3c(c2)N(C(C)=O)CC(C)S3)CC1 (centres undefined)	Beta2AR agonist 50 | B2AR ag CP1 inactive | FAP fluor counter inactive
O=C(CSc1nnc(CNC(=O)c2ccco2)o1)Nc1cccc(F)c1	none
COc1ccc(S(=O)(=O)N(CC(=O)N2CCN(c3ccccc3OC)CC2)c2ccccc2)cc1	none
CC(C)C[C@@H](CN1CCCC1CN1C(=S)NC[C@@H]1Cc1ccc(O)cc1)N1C[C@H](Cc2ccc(O)cc2)N(CCc2ccccc2)C1=S (some centres undefined)	none (no result: TIM10 inh, tim23-1 inh, tim10-1 inh)
CN(CC(=O)N1CCN(c2ncccn2)CC1)S(=O)(=O)c1ccc(Cl)cc1	Beta2AR agonist 111.7 | B2AR ag CP1 27.7 | FAP fluor counter inactive
Cc1ccc(NC(=O)c2ccc3c(c2)C(=O)N(CC2CCCO2)C3=O)cc1C (centres undefined)	none | B2AR ag CP1 inactive | FAP fluor counter inactive
CCCCNC(=S)Nc1ccc(Oc2ccccc2)cc1	none
Cc1ccc2cccc(NS(=O)(=O)c3ccccc3)c2n1	none (no result: Beta2AR agonist, PfHsp90 set2) | B2AR ag CP1 inactive | FAP fluor counter inactive
COc1ccc(NC(=O)C/C(C)=N/NC(=O)C(=O)NC2CCCCC2)c(OC)c1	none
COc1ccc(-c2sc3cc4c(cc3c2C#Cc2cncn2C)OCO4)cc1	Beta2AR agonist 56.4 | B2AR ag CP1 inactive | FAP fluor counter inactive
N/C(=N\OC(=O)c1ccc(Cl)cc1)c1ccn[nH]1	none
CN(CC(=O)N1CCN(c2ccccn2)CC1)S(=O)(=O)c1ccccc1	Beta2AR agonist 50.7 | B2AR ag CP1 inactive | FAP fluor counter inactive
CN(C(=O)c1ccc(NC(=O)Cc2cccc(NC(=O)C3CCN(C(=O)C4CCCC4)CC3)c2)cc1)C1CC1	none (no result: TIM10 inh, tim23-1 inh, tim10-1 inh) | B2AR ag CP1 inactive | FAP fluor counter inactive
CC(=O)c1oc2ccccc2c1NC(=O)CCCN1C(=O)c2ccccc2C1=O	Beta2AR agonist 67.6 | B2AR ag CP1 inactive | FAP fluor counter inactive
CCC(=O)NC(c1cccs1)c1ccc2cccnc2c1O (centres undefined)	PfHsp90 set2 114 | B2AR ag CP1 inactive | FAP fluor counter inactive
COc1ccc(CN(C)C(=O)c2cccc(NC(=O)CC3SC(N4CCCCC4)=NC3=O)c2)c(OC)c1 (centres undefined)	none (no result: TIM10 inh, tim23-1 inh, tim10-1 inh)
O=C(Oc1c(CN2CCOCC2)cc(Cl)c2cccnc12)c1ccccc1Cl	none | B2AR ag CP1 inactive | FAP fluor counter inactive
C=C(C)CSc1nc2sc3c(c2c(=O)n1-c1ccc(C)cc1)CCN(C)C3	none
Cc1c(Cl)c(=O)n2c(=O)c(Cl)c(C)n12	none
Cc1ccc(S(=O)(=O)N(Cc2cccnc2)Cc2cc3ccccc3[nH]c2=O)cc1	none | B2AR ag CP1 inactive | FAP fluor counter inactive
CCc1cc(C(=O)c2ccc(C)cc2)c(NC(=O)CCl)s1	tim23-1 inh 50 | tim23-1 confirm 49
CC(=O)Oc1c(Br)cc(N(C(C)=O)S(=O)(=O)c2ccccc2)c2ccccc12	Beta2AR agonist 60 | B2AR ag CP1 inactive | FAP fluor counter inactive
COc1ccc([C@H](C)NC[C@H](O)c2ccc(O)c(NC=O)c2)cc1	none | B2AR ag CP1 11.9 | FAP fluor counter inactive
COc1ccc(Cl)cc1C(=O)Nc1cccc(-c2ccc3nncn3n2)c1	Beta2AR agonist 77.3 | B2AR ag CP1 inactive | FAP fluor counter inactive
COc1ccc(CN2CCC(Oc3ccc(C(=O)N4CCCC4)cc3)CC2)c(F)c1	none | B2AR ag CP1 inactive | FAP fluor counter inactive
CN(C)c1ccc(C(=O)OCC(=O)Nc2ccc(S(N)(=O)=O)cc2)cc1	Beta2AR agonist 47 | B2AR ag CP1 inactive | FAP fluor counter inactive
C/C(CC(=O)Nc1cc(C)ccn1)=N\NC(=O)c1cccc(C)c1	none
Cc1csc(NC(=O)c2ccc(Cn3nc(C)c(Br)c3C)o2)n1	none

Screens from PubChem.
